# Measured values taken from PubChem BioAssay (Tox21).
# Several values for one entry are separate records, joined by “and”; a condition that tells them apart may be missing. Identical values can stand only once. Where a structure was tested more than once in an assay, its records may differ in their call. Activity calls are given as the source filed them. Where a call stands in place of a potency, no number is given. Unless noted, calls come from the whole dose curve; as a rule, active = well fitted curve in the direction sought with a large enough effect in the repeat runs; inconclusive = weak or mixed curves; inactive = no such curve, though single readings can be large; an effect the other way counts as inactive or inconclusive.
# Key:
# [1] = qHTS assay to identify small molecule antagonists of the thyroid receptor (TR) signaling pathway - cell viability counter screen (AID 743064); note: nearly all actives have a fitted effect of over 50% in size; note: potency is the fitted concentration of half-maximal effect
# In short: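 GH3.TRE-Luc cells, 4 h pre-plating; cpd + T3 1 nM final; 37 °C 23.5 h; CellTiter-Fluor 30 min; fluorescence read.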
# [2] = qHTS assay to identify small molecule antagonists of the thyroid receptor (TR) signaling pathway (AID 743065); note: nearly all actives have a fitted effect of over 55% in size; note: potency is the fitted concentration of half-maximal effect
# In short: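 GH3.TRE-Luc rat pituitary cells carrying two TR response elements driving luciferase were plated for 4 h, given compound plus 1 nM T3 (final), and incubated 23.5 h at 37 C. ONE-Glo luminescence measured reporter inhibition; CellTiter-Fluor fluorescence tracked cytotoxicity.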
# [3] = tested on: thyroid hormone receptor (rat, GH3 cells); assay: qHTS assay to identify small molecule agonists of the thyroid receptor (TR) signaling pathway (AID 743066; calls by dose curve)
# [4] = target: Estrogen receptor (Homo sapiens) (UniProt P03372); assay: qHTS assay to identify small molecule antagonists of the estrogen receptor alpha (ER-alpha) signaling pathway (AID 743069; active = well fitted curve in the direction sought with a large enough effect in the signal ratio in the repeat runs, not every such curve was filed as active; inconclusive = weak or mixed curves, or effect the other way; inactive = no such curve, though single readings can be large or run the other way; the % refers to the signal ratio; note: potency is the fitted concentration of half-maximal effect)
# In short: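 A 17beta-estradiol challenge was applied right after compound transfer to ER-alpha-UAS-bla HEK293 cells previously kept in charcoal-stripped serum. Plates stood 18 hr at 37C and 5% CO2; fluorescence was read following 2 hr FRET substrate loading at room temperature.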
# [5] = qHTS assay to identify small molecule antagonists of the estrogen receptor alpha (ER-alpha) signaling pathway - cell viability counter screen (AID 743074; calls by dose curve;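 note: HEK293 cells carrying ER-alpha-UAS-bla reporter stimulated with 17beta-estradiol; nearly all actives have a fitted effect of over 45% in size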; note: potency is the fitted concentration of half-maximal effect)
# [6] = target: Estrogen receptor (Homo sapiens) (UniProt P03372); assay: qHTS assay to identify small molecule agonists of the estrogen receptor alpha (ER-alpha) signaling pathway (AID 743075; calls by dose curve;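 note: HEK293 GripTite cells with ER-alpha and UAS-driven beta-lactamase reporter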; note: potency is the fitted concentration of half-maximal effect); conditions: HEK293 ER-alpha-UAS-bla, beta-lactamase FRET ratio, 18 h; activation: at 70.1 µM (top of the series)
# [7] = target: Estrogen receptor (Homo sapiens) (UniProt P03372); assay: qHTS assay to identify small molecule agonists of the estrogen receptor alpha (ER-alpha) signaling pathway using the BG1 cell line (AID 743079); conditions: BG1Luc4E2 cells, ERE-luciferase agonist, 22 h; note: nearly all actives have a fitted effect of over 20% in size; note: potency is the fitted concentration of half-maximal effect
# [8] = qHTS assay to identify small molecule antagonists of the estrogen receptor alpha (ER-alpha) signaling pathway using the BG1 cell line (AID 743080; calls by dose curve;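 note: BG1 cells stimulated with 17beta-estradiol alongside compound; nearly all actives have a fitted effect of over 25% in size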; note: potency is the fitted concentration of half-maximal effect)
# In short: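 BG1-Luc-4E2 cells (endogenous full-length ER-alpha, stable 4×ERE-luciferase) were starved 5 days in phenol-red-free medium with 10% charcoal-stripped FBS, plated 24 h, then given compound plus 17beta-estradiol for 21.5 h at 37 C; ONE-Glo luminescence read after 30 min.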
# [9] = qHTS assay to identify small molecule antagonists of the estrogen receptor alpha (ER-alpha) signaling pathway using the BG1 cell line - cell viability counter screen (AID 743081);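 note: compound given together with 17beta-estradiol as the ER stimulus; nearly all actives have a fitted effect of over 45% in size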; note: potency is the fitted concentration of half-maximal effect
# Aromatase (Homo sapiens) = Aromatase (Homo sapiens) (UniProt P11511); assay: qHTS assay to identify aromatase inhibitors (AID 743083); note: nearly all actives have a fitted effect of over 55% in size; note: potency is the fitted concentration of half-maximal effect
# [10] = qHTS assay to identify aromatase inhibitors - cell viability counter screen (AID 743084);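 note: cells stimulated with testosterone during compound exposure; nearly all actives have a fitted effect of over 55% in size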; note: potency is the fitted concentration of half-maximal effect
# [11] = target: Aryl hydrocarbon receptor (Homo sapiens) (UniProt P35869); assay: qHTS assay to identify small molecule that activate the aryl hydrocarbon receptor (AhR) signaling pathway (AID 743085); note: nearly all actives have a fitted effect of over 15% in size; note: potency is the fitted concentration of half-maximal effect;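 for activation: HG2L7.5c1 human HepG2 liver cells with stably integrated DRE-driven firefly reporter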
# In short: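 Luminescence read-out: ONE-Glo reagent, 30 min at room temperature, in HG2L7.5c1 HepG2 reporter cells treated 24 h at 37C. Viability was measured beforehand by CellTiter-Fluor fluorescence after 30 min at 37C.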
# [12] = qHTS assay to identify small molecule that activate the aryl hydrocarbon receptor (AhR) signaling pathway - cell viability counter screen (AID 743086); note: nearly all actives have a fitted effect of over 45% in size; note: potency is the fitted concentration of half-maximal effect
# In short: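 HepG2-AhR-luc (HG2L7.5c1) cells, 4000/well, were preincubated 5 h at 37C, exposed to compound in qHTS format for 24 hr at 37C, then given CellTiter-Fluor for 30 min; viability was read as fluorescence in the reporter wells.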
# [13] = target: Peroxisome proliferator-activated receptor gamma (Homo sapiens) (UniProt P37231); assay: qHTS assay to identify small molecule agonists of the peroxisome proliferator-activated receptor gamma (PPARg) signaling pathway (AID 743094; active = well fitted activation curve with a large enough effect in the signal ratio in the repeat runs, not every such curve was filed as active; inconclusive = weak or mixed curves, or effect the other way; inactive = no such curve, though single readings can be large or run the other way; the % refers to the signal ratio)
# In short: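 Cells from the PPARg UAS-bla HEK293H line are plated and incubated 5 h at 37C. Compounds in DMSO are pinned in and left 17 h at 37C. LiveBLAzer B/G substrate is then added for 1 h at room temperature before fluorescence is measured.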
# [14] = target: Peroxisome proliferator-activated receptor gamma (Homo sapiens) (UniProt P37231); assay: qHTS assay to identify small molecule antagonists of the peroxisome proliferator-activated receptor gamma (PPARg) signaling pathway (AID 743191; calls by dose curve; note: nearly all actives have a fitted effect of over 30% in size; note: potency is the fitted concentration of half-maximal effect)
# In short: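 GeneBLAzer PPARg UAS-bla HEK293H cells carrying a UAS-driven beta-lactamase reporter were plated at 3000 cells/well, preincubated 5 h at 37C, then given compound for 17 h at 37C; LiveBLAzer B/G FRET substrate was read after 1 h at room temperature.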
# [15] = qHTS assay to identify small molecule antagonists of the peroxisome proliferator-activated receptor gamma (PPARg) signaling pathway - cell viability counter screen (AID 743194); note: nearly all actives have a fitted effect of over 55% in size; note: potency is the fitted concentration of half-maximal effect
# In short: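 PPARg-UAS-bla HEK293H cells were plated, rested 5 h at 37 C, then treated with compounds plus rosiglitazone (50 nM final) for 17 h at 37 C; viability was then read by CellTiter-Glo luminescence after 30 min at room temperature.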
# [16] = qHTS assay for small molecule agonists of the antioxidant response element (ARE) signaling pathway - cell viability counter screen (AID 743203; calls by dose curve; note: nearly all actives have a fitted effect of over 55% in size; note: potency is the fitted concentration of half-maximal effect)
# In short: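 Cytotoxicity was tested in parallel with the ARE reporter screen. ARE-bla HepG2 cells were exposed to compounds for 16 hrs, and viability was taken from CellTiter-Glo luminescence.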
# [17] = qHTS assay for small molecule activators of the heat shock response signaling pathway - cell viability counter screen (AID 743209); note: nearly all actives have a fitted effect of over 50% in size; note: potency is the fitted concentration of half-maximal effect
# In short: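 Cytotoxicity counter screen run in parallel with the HSE beta-lactamase reporter, using the same wells. HeLa HSE-bla cells received compound for 5 h at 37 C; ATP-based CellTiter-Glo luminescence was measured after 30 min at room temperature.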
# [18] = qHTS assay for small molecule activators of the heat shock response signaling pathway (AID 743210; active = well fitted activation curve with a large enough effect in the signal ratio in the repeat runs, with a control signal flat, not every such curve was filed as active; inconclusive = weak or mixed curves; the % refers to the signal ratio)
# In short: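 Heat shock element–beta-lactamase HeLa reporter cells; qHTS with compounds for 5 h at 37 C; detection by FRET substrate fluorescence after 2.5 h at RT.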
# Estrogen receptor (Homo sapiens), sequence (P03372 whole entry, looked up): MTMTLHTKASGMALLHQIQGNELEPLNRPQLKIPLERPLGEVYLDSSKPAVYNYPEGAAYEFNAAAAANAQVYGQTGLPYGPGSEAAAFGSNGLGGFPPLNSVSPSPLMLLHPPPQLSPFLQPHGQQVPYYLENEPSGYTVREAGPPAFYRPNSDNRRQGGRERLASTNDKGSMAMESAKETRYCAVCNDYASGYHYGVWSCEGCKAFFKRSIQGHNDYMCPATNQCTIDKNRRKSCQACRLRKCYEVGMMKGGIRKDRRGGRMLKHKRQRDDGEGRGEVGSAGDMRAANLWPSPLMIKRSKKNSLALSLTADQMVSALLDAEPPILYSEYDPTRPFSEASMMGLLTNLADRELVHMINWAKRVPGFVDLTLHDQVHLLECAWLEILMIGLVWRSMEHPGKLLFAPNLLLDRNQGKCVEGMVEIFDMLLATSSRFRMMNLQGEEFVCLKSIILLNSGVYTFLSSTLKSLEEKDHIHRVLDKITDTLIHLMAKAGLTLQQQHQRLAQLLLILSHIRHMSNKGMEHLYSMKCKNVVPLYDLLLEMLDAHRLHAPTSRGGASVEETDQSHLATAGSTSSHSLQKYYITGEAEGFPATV
# Peroxisome proliferator-activated receptor gamma (Homo sapiens), sequence (P37231 whole entry, looked up): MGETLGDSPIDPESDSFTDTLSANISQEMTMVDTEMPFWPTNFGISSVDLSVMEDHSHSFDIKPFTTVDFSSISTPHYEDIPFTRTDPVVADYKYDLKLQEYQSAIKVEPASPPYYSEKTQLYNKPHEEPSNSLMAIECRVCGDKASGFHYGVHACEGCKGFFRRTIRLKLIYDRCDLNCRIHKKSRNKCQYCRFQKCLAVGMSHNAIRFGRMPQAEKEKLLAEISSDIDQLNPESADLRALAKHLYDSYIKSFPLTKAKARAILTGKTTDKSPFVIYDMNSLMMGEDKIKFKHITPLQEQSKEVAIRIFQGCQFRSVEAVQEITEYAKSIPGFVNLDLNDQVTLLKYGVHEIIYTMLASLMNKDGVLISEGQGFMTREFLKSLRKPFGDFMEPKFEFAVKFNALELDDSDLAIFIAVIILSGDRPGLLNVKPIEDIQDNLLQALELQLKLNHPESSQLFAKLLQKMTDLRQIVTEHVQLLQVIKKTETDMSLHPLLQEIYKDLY
# Aryl hydrocarbon receptor (Homo sapiens), sequence (P35869 whole entry, looked up): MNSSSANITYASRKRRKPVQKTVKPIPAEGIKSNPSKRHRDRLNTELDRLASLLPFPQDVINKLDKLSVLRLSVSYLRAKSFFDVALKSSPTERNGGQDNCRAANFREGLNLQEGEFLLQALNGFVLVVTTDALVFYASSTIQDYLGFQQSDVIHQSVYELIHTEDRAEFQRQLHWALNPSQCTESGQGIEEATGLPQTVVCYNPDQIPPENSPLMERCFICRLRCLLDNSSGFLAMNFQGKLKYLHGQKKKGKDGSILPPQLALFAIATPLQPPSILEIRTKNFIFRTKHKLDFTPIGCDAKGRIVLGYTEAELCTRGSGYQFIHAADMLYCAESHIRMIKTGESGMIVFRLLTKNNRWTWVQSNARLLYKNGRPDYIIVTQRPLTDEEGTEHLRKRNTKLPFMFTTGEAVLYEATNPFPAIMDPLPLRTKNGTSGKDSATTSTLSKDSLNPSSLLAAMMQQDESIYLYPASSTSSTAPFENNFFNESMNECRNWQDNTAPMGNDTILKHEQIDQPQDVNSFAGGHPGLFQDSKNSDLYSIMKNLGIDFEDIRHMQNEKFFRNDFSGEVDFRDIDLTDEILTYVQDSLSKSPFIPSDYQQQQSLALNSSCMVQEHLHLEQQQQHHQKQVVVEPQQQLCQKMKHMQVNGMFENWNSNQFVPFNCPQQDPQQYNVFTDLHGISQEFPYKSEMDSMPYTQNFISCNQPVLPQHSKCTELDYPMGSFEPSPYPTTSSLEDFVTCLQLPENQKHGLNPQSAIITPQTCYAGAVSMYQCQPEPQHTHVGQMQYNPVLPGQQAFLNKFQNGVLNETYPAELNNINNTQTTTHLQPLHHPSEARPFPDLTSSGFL
# Aromatase (Homo sapiens), sequence (P11511 whole entry, looked up): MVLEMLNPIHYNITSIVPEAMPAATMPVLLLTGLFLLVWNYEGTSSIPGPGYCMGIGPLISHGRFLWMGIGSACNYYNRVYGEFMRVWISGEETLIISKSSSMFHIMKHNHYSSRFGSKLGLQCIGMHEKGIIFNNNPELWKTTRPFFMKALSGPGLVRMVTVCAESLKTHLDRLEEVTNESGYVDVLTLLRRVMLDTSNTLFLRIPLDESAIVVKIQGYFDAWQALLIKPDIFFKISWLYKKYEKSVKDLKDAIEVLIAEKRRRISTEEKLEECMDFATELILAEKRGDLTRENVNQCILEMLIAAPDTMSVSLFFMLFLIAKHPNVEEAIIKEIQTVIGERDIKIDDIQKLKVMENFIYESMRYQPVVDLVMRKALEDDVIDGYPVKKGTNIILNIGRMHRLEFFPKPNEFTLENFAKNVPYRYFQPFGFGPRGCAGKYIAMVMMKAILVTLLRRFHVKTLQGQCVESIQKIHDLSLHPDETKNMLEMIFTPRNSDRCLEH
smiles,measurement,setting,value
NNC(=O)c1cccc(C(=O)NN)c1,Potency,[1],inactive
same,Potency,[2],inactive
same,Potency,[3],inactive
same,Potency,[4],inactive
same,Potency,[5],inactive
same,Potency,[6],inactive
same,activation,[7]; at 70.3 µM (top of the series),4.33% (inactive)
same,Potency,[8],inactive
same,Potency,[9],inactive
same,Potency,Aromatase (Homo sapiens),inactive
same,Potency,[10],inactive
same,Potency,[11],27.3 µM (active)
same,Potency,[12],inactive
same,Potency,[13],inactive
same,Potency,[14],inactive
same,Potency,[15],inactive
same,Potency,[16],inactive
same,Potency,[17],inactive
same,Potency,[18],inactive
O=C(c1ccc(O)cc1O)c1ccc(O)cc1O,Potency,[1],inactive
same,Potency,[2],30.7 µM (active) and 54.5 µM (active)
same,Potency,[3],inactive
same,Potency,[4],inactive
same,Potency,[5],inactive
same,Potency,[6],11 µM [inconclusive] (active) and 9.77 µM [inconclusive] (active)
same,Potency,[7],4.33 µM (active) and 15.4 µM (active)
same,Potency,[8],inactive
same,Potency,[9],inactive
same,Potency,Aromatase (Homo sapiens),inactive
same,Potency,[10],inactive
same,Potency,[11],21.7 µM (active)
same,Potency,[12],inactive
same,Potency,[13],inactive
same,Potency,[15],inactive
same,Potency,[16],inactive
same,Potency,[17],inactive
CC(=O)S[C@@H]1CC2=CC(=O)CC[C@]2(C)[C@H]2CC[C@@]3(C)[C@@H](CC[C@@]34CCC(=O)O4)[C@H]12,Potency,[1],27.3 µM (active)
same,Potency,[2],26.6 µM (active) and 27.3 µM (active)
same,Potency,[3],inactive
same,Potency,[4],12.3 µM [inconclusive] (active)
same,Potency,[5],inactive
same,Potency,[6],inactive
same,activation,[7]; at 70.3 µM (top of the series),7.41% (inactive) and -17.9% (inactive)
same,Potency,[8],inactive and 48.6 µM (active)
same,Potency,[9],inactive
same,Potency,Aromatase (Homo sapiens),26.6 µM (active) and 27.3 µM (active)
same,Potency,[10],inactive
same,Potency,[11],inactive
same,Potency,[12],inactive
same,Potency,[18],inactive
O=C(c1ccc(F)cc1)C1CCN(CCn2c(=O)[nH]c3ccccc3c2=O)CC1,Potency,[1],inactive
same,Potency,[2],inactive
same,Potency,[3],inactive
same,Potency,[4],inactive
same,Potency,[5],inactive
same,Potency,[6],inactive
same,activation,[7]; at 70.3 µM (top of the series),21.8% (inactive)
same,Potency,[8],inactive
same,Potency,[9],inactive
same,Potency,Aromatase (Homo sapiens),inactive
same,Potency,[10],inactive
same,Potency,[11],inactive
same,Potency,[12],inactive
same,Potency,[13],inactive
same,Potency,[15],inactive
same,Potency,[16],inactive
same,Potency,[17],inactive
same,Potency,[18],inactive
Clc1ccc2nsnc2c1NC1=NCCN1,Potency,[1],inactive
same,Potency,[2],inactive
same,Potency,[3],inactive
same,Potency,[4],inactive
same,Potency,[5],inactive
same,Potency,[6],inactive
same,activation,[7]; at 70.3 µM (top of the series),1.06% (inactive)
same,Potency,[8],inactive
same,Potency,[9],inactive
same,Potency,Aromatase (Homo sapiens),inactive
same,Potency,[10],inactive
same,Potency,[12],inactive
same,Potency,[13],inactive
same,Potency,[14],inactive
same,Potency,[15],inactive
same,Potency,[17],inactive
same,Potency,[18],inactive
Nc1ccccc1O,Potency,[1],26.9 µM (active)
same,Potency,[2],42.7 µM (active)
same,Potency,[3],inactive
same,Potency,[4],inactive
same,Potency,[5],inactive
same,Potency,[6],inactive
same,Potency,Aromatase (Homo sapiens),67.7 µM (active)
same,Potency,[10],67.7 µM (active)
same,Potency,[11],21.4 µM (active)
same,Potency,[15],inactive
same,Potency,[18],inactive
CSc1cnc(C)cn1,Potency,[1],inactive
same,Potency,[2],inactive
same,Potency,[3],inactive
same,Potency,[4],inactive
same,Potency,[5],inactive
same,Potency,[6],inactive
same,activation,[7]; at 95 µM (top of the series),0.548% (inactive)
same,Potency,[8],inactive
same,Potency,[9],inactive
same,Potency,Aromatase (Homo sapiens),inactive
same,Potency,[10],inactive
same,Potency,[11],inactive
same,Potency,[12],inactive
same,Potency,[13],inactive
same,Potency,[14],inactive
same,Potency,[15],inactive
same,Potency,[17],inactive
same,Potency,[18],inactive
ON=C1CCCC1,Potency,[1],inactive
same,Potency,[2],inactive
same,Potency,[3],inactive
same,Potency,[4],inactive
same,Potency,[5],inactive
same,Potency,[6],inactive
same,activation,[7]; at 95 µM (top of the series),13.6% (inactive)
same,Potency,[8],inactive
same,Potency,[9],inactive
same,Potency,Aromatase (Homo sapiens),inactive
same,Potency,[10],inactive
same,Potency,[11],inactive
same,Potency,[12],inactive
same,Potency,[13],inactive
same,Potency,[14],inactive
same,Potency,[15],inactive
same,Potency,[16],inactive
same,Potency,[17],inactive
same,Potency,[18],inactive
CC(C)(C)C(=O)OCOC(=O)C1N2C(=O)CC2S(=O)(=O)C1(C)C (centres undefined),Potency,[1],inactive
same,Potency,[2],inactive
same,Potency,[3],inactive
same,Potency,[4],3.38 µM [inconclusive] (active)
same,Potency,[5],inactive
same,Potency,[6],inactive
same,activation,[7]; at 70.3 µM (top of the series),-1.04% (inactive)
same,Potency,[8],inactive
same,Potency,[9],inactive
same,Potency,Aromatase (Homo sapiens),inactive
same,Potency,[10],inactive
same,Potency,[12],inactive
same,Potency,[15],inactive
same,Potency,[16],inactive
same,Potency,[17],inactive
CCCCCCCCS(=O)C(C)Cc1ccc2c(c1)OCO2 (centres undefined),Potency,[1],69.9 µM (active)
same,Potency,[2],62.3 µM (active)
same,Potency,[3],inactive
same,Potency,[5],inactive
same,Potency,[6],inactive
same,Potency,[9],inactive
same,Potency,[12],inactive
same,Potency,[14],56 µM (active)
same,Potency,[15],inactive
Oc1ccc(Cl)cc1Sc1cc(Cl)ccc1O,Potency,[1],11.9 µM (active) and 7.68 µM (active)
same,Potency,[2],5.96 µM (active) and 2.73 µM (active)
same,Potency,[3],inactive
same,Potency,[5],19 µM (active) and 38.8 µM (active)
same,Potency,[6],inactive
same,Potency,[8],inactive
same,Potency,[9],inactive
same,Potency,Aromatase (Homo sapiens),26.6 µM (active) and 27.3 µM (active)
same,Potency,[12],inactive
same,Potency,[13],inactive
same,Potency,[14],13.3 µM (active)
same,Potency,[15],4.89 µM (active) and 5.96 µM (active)
same,Potency,[16],61 µM (active) and 29.8 µM (active)
same,Potency,[17],38.8 µM (active)
CCCCCCCCCCCC[N+](C)(C)CCCCCCCCCCCC,Potency,[1],24.3 µM (active)
same,Potency,[2],17.2 µM (active)
same,Potency,[3],inactive
same,Potency,[4],inactive
same,Potency,[5],24.5 µM (active)
same,Potency,[9],68.6 µM (active)
same,Potency,Aromatase (Homo sapiens),17.2 µM (active)
same,Potency,[10],21.7 µM (active)
same,Potency,[11],inactive
same,Potency,[12],48.6 µM (active)
same,Potency,[15],27.5 µM (active)
same,Potency,[16],24.3 µM (active)
same,Potency,[17],43.6 µM (active)
c1ccc(CSCc2ccccc2)cc1,Potency,[1],inactive
same,Potency,[2],inactive
same,Potency,[3],inactive
same,Potency,[5],inactive
same,Potency,[9],inactive
same,Potency,Aromatase (Homo sapiens),inactive
same,Potency,[10],inactive
same,Potency,[11],inactive
same,Potency,[12],inactive
same,Potency,[13],inactive
same,Potency,[14],inactive
same,Potency,[15],inactive
same,Potency,[16],inactive
same,Potency,[17],inactive
same,Potency,[18],inactive
